This passage reports Potency results from PubChem BioAssay AID504848 (National Center for Advancing Translational Sciences (NCATS), 2011).

Molecules are shown by their SMILES. In all, about 2,300 compounds went through this assay and about 1,400 (61%) were called active. Inconclusive results (about 29%) are left out. Calls come from the whole dose curve; as a rule, active = well fitted inhibition curve with a large enough effect; inconclusive = small, poorly fitted or top-dose-only effect, or effect the other way; inactive = no such curve, though single readings can be large or run the other way. The set was probably picked from earlier hits. Some of the results follow.
Potency is the fitted concentration of half-maximal effect.

The experiment in a line: Confirmation screen for delayed death inhibitors of the malarial parasite plastid, 96 hour incubation. Note: nearly all actives have a fitted effect of over 60% in size. The following applies: P. falciparum luciferase growth in erythrocytes; series mostly up to 28.7 µM. In outline:
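Erythrocytes infected with luciferase-expressing P. falciparum (2% hematocrit, 0.1% parasitemia final) in RPMI 1640 with 0.5% Albumax, exposed to compounds 96 h at 37 C, 5% CO2. Growth inhibition read as decreased luciferase luminescence.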
Regarding `O=C(c1ccc(S(=O)(=O)Cc2ccccc2Cl)c([N+](=O)[O-])c1)N1CCOCC1`, the Potency is 3.98 µM (active). To `Cc1cc(=O)n2nc(N3CCC(C(=O)NCc4ccc(F)cc4)CC3)sc2n1` belongs 8.91 µM (active); to `COc1cc2c(cc1NC(=O)c1ccc(C(C)(C)C)cc1)CCCC2`, 12.6 µM (active). The result for `CCCOc1cc(NCc2ccccc2)c2ncn(C(C)C)c2c1` reads 2.82 µM (active).

Consider `O=C(O)CCNS(=O)(=O)c1cccc(Br)c1`, for which the Potency result is “inactive”.

Regarding `COCCNC(=O)c1cccc(OC2CCN(Cc3ccc(C(C)C)cc3)CC2)c1`, the Potency is 11.2 µM (active). With `Nc1nnnn1/N=C/C(Br)=C/c1ccccc1`, the Potency is 12.6 µM (active). The result for `O=C1CSC(c2cccnc2)N1CCc1ccccn1` (stereo not given) reads “inactive”; that for `CC(C)NC(=O)NC(=O)COC(=O)c1ccccc1Oc1ccccc1`, “inactive”. Consider `Cc1[nH]c2ccccc2c(=O)c1C(=O)/C=C/c1ccccc1`, for which the Potency was 3.55 µM (active).

Regarding `O=C1N=C(N2CCN(c3ccccc3)CC2)S/C1=C/c1cccs1`, the Potency was 12.6 µM (active). The result for `O=C(CSc1nc2ccccc2c(=O)n1Cc1ccc(C(=O)NC2CC2)cc1)NCc1ccco1` reads 7.08 µM (active); that for `Cc1cccc(-c2c(NC(=O)c3ccco3)oc3ccc(Cl)cc3c2=O)c1`, “inactive”. To `CCOc1ccccc1NC(=O)COc1coc(CN2CCc3ccccc3C2)cc1=O` belongs 11.2 µM (active); to `CC(C)(C)OC(=O)[C@H](Cc1ccccc1)NC(=O)c1nc[nH]c1C(=O)N1CCN(C(=O)OC(C)(C)C)CC1`, 12.6 µM (active); to `COc1ccccc1Nc1nnc(SCc2cc(=O)n3ccsc3n2)s1`, 4.47 µM (active). To `COc1ccc(-c2cc(CNC(=O)CCl)on2)cc1` belongs 1.41 µM (active); to `CCC(C)[C@H](NC(=O)NCCCOC(C)C)C(=O)OC` (stereo not given in full), “inactive”; to `COc1ccc(C2(c3ccc(OC)cc3)NC(=O)N(CC(=O)Nc3ccc(C(N)=O)cc3)C2=O)cc1`, 3.98 µM (active). Turning to `CCCCc1nc2cc(C(=O)N3CCN(c4nc(C)cnc4C)CC3)ccc2o1`, the Potency is 10 µM (active). The result for `C=CCNC(=O)c1onc(CSc2ccc(Cl)cc2)c1C(=O)O` reads “inactive”; that for `O=C(NC(Cc1c[nH]c2ccccc12)C(=O)Nc1ccc(F)cc1)c1cccs1` (stereo not given), 10 µM (active); that for `C=CCNC(=O)c1onc(CSc2cccc(Cl)c2)c1C(=O)O`, “inactive”.

As to `O=[N+]([O-])c1ccc(-c2c(-c3ccccc3)ncc3ccc(F)cc23)cc1`, the Potency was 12.6 µM (active). To `O=C(NC1CCC1)C1CCC(=O)N(Cc2ccccc2F)C1` (stereo not given) belongs “inactive”. The result for `CCOC(=O)c1ccc2c(c1)n(CC)c(/C=C/N(C)c1ccccc1)[n+]2CC` reads 0.0891 µM (active); that for `Cc1cccc(Nc2nc3c(S(=O)(=O)c4ccccc4)nnn3c3ccccc23)c1C`, 3.98 µM (active); that for `Cc1ccc(CS(=O)(=O)Cc2ccc(C(=O)NC3CCCC3)o2)cc1`, 10 µM (active). The result for `COc1ccc2[nH]c3c(NCCC4=CCCCC4)ncnc3c2c1` reads 5.62 µM (active); that for `Cc1ccc(NC(=O)CSc2nc3ccccc3c(=O)n2CCCN2CCCCC2)cc1Cl`, 6.31 µM (active).

As for `COc1ccc(/C=C2\CC/C(=C\c3ccc(OC)c(OC)c3)C2=O)cc1OC`, the Potency is 14.1 µM (active).

With `Cc1c(Cl)ccc2c(C(=O)O)cc(-c3ccccc3)nc12`, the Potency result is “inactive”.

Consider `CC1(C)CCSC(/C=C/c2ccccc2)=N1`, for which the Potency was 6.31 µM (active). For `COc1ccc(-n2c(=O)/c(=C\c3cccs3)s/c2=C(/C#N)C(=O)N2CCN(C)CC2)cc1`, the Potency result is “inactive”. Take `S=c1nc2c(n[nH]1)c1ccccc1n2CCc1ccccc1`: the Potency was 12.6 µM (active). The result for `Cc1ccc(S(=O)(=O)N2CCC(C(=O)Nc3ccc(S(=O)(=O)N4CCCC4)cc3)CC2)cc1C` reads 7.08 µM (active). To `OC(CN1C2=NCCN2c2ccccc21)c1ccc2c(c1)OCO2` (stereo not given) belongs 2.51 µM (active); to `Cc1ccc(NC2=C/C(=N\S(=O)(=O)c3cccs3)c3ccccc3C2=O)c(C)c1`, 0.0708 µM (active).

As for `Brc1ccc2[nH]c3c(c2c1)CCC3`, the Potency result is “inactive”. The result for `Cc1onc(NC(=O)c2ccc([N+](=O)[O-])o2)c1Br` reads 11.2 µM (active); that for `CC(NC(=O)CCl)c1ccccc1Br` (stereo not given), 0.794 µM (active). The result for `CC1=Nc2cc(C(=O)N3CCCC3)ccc2Sc2ccc(C)cc21` reads 0.891 µM (active).

`C/C(=N\NC(=O)c1ccc(Cl)c(Cl)c1)c1ccc(Br)s1`: the Potency is 2 µM (active). The result for `CC(=O)c1c(C)[nH]c(C(=O)COC(=O)COc2ccccc2F)c1C` reads “inactive”. Consider `CN(C)c1ccc(CN(C(=O)c2ccccc2Br)C2CCS(=O)(=O)C2)cc1` (stereo not given), for which the Potency was 14.1 µM (active). In the case of `COc1cc(Cn2nnc3ccccc32)ccc1O`, the Potency was 11.2 µM (active).

`COc1ccc(C2c3c(ncn(CCCN4CCOCC4)c3=N)Oc3ccc4ccccc4c32)cc1OC` (stereo not given): the Potency is 2.24 µM (active). Turning to `Cc1nnnn1/C(=C\c1ccccc1)C(=O)OCC(=O)N1CC2(C)CC1CC(C)(C)C2` (stereo not given), the Potency is 10 µM (active). The result for `CCCCCCCNC(=O)C1(CC2CC(c3ccc(Cl)cc3)=NO2)CCN(C(=O)C2CCCC2)CC1` (stereo not given) reads 10 µM (active). The result for `OCCNC(=S)Nc1ccc(Cl)c(Cl)c1` reads 2.24 µM (active); that for `O=C(NC1CCCCC1)C1CCN(c2nnnn2-c2ccccc2)CC1`, 14.1 µM (active). The result for `CC(C)N1C/C(=C/c2ccsc2)C(=O)/C(=C/c2ccsc2)C1` reads 5.62 µM (active); that for `Cc1cccc(C)c1NC(=O)CCCn1nc(C)c2c(C)n(-c3ccccc3)nc2c1=O`, 10 µM (active); that for `Cc1c(/C=N/Nc2nc3ccccc3[nH]2)c2ccccc2n1C`, 0.891 µM (active).

With `Cc1cc(-c2ccc(C(C)C)c(S(=O)(=O)NCc3ccco3)c2)on1`, the Potency is 14.1 µM (active). The result for `COC(=O)c1cn(C)c2ccc(S(=O)(=O)N3CCCC3)cc2c1=O` reads “inactive”. For `COc1ccc(/C=C/C(=O)c2ccc([N+](=O)[O-])o2)cc1OC`, the Potency is 11.2 µM (active).

Take `C=C1C(=O)O[C@@H]2C[C@@H](C)[C@@H]3C=CC(=O)[C@@]3(C)[C@@H](OC(C)=O)[C@H]12`: the Potency is 1.41 µM (active). The result for `CCCCC1(c2ccc(F)cc2)NC(=O)N(CC(=O)N2CCN(C(=O)c3ccco3)CC2)C1=O` (stereo not given) reads 12.6 µM (active); that for `Fc1cccc(CNc2ncnc3ccc(-c4ccc5c(c4)OCO5)cc23)c1`, 4.47 µM (active).
